An excerpt weighted towards active compounds, which were near 4.1% of everything screened.
CaV13 FRET inh: Primary screen for inhibitors of IQ motif and Ca2+-dependent inactivation inhibitor domain binding in CACNA1D, Förster resonance energy transfer in living cells, … | HEK cells, CFP/YFP FRET ICDI-IQ, plate reader, 10 min; percent FRET-ratio fall versus neutral wells | AID 743397 | hit rate 0.098% among 340,000 | inhibition, % at 12.3 µM;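 active means mean replicate inhibition of at least 30% and at least 1% of replicates passing that level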;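 further: 0% = median of the neutral control wells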
M18AAP inhibitor: PfM18AAP inhibitors, malaria aminopeptidase, primary screen, biochemical, QFRET, recombinant enzyme. H-Glu-NHMec fluorogenic cleavage. inhibition, % at 7.35 µM. hit rate 1.2% among 290,000;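 active means inhibition above the campaign mean inhibition over all tested compounds plus 3 SD, cut at about 28% in these data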;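 further: 0% = plate median of test compound wells and 100% = 2 mM ZnCl2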
IDE cell inh: human IDE inhibitors in live cells, primary screen, fluorescence polarization, HEK cells, FAbetaB substrate. Insulin-degrading enzyme (Homo sapiens), P14735. FAbetaB cleavage. inhibition, % at 5.59 µM. hit rate 0.41% among 320,000. AID 434962, 2010;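 active means percent inhibition above the average of all tested compounds plus 3 SD, set per screening campaign, cut at about 16% in these data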;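 further: IDE supplied by intact live HEK cells; FP after avidin binding of uncleaved biotin substrate so inhibition keeps polarization high; 0% = DMSO wells and 100% = 60 µM reference IDE inhibitor Ii1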
ALR inh: inhibitors of human ALR sulfhydryl oxidase, primary screen, biochemical, H2O2 detection, HRP-luminol luminescence, single point | FAD-linked sulfhydryl oxidase ALR (Homo sapiens), P55789 | purified ALR, DTT oxidation | inhibition, % (no concentration beside the values) | hit rate 3.8% among 290,000;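 active means mean replicate inhibition above about 79%, with every replicate also reaching it, limit read from the data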
Target sequence (P55789 whole entry, looked up): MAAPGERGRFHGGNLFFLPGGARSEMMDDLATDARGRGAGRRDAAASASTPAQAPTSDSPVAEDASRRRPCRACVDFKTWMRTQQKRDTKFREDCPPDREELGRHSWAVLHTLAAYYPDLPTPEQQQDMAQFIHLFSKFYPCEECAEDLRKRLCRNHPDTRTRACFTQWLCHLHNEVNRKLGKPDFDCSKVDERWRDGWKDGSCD
PolyA inh: polyadenylation inhibitors in yeast reporter cells, primary screen, luminescence, S. cerevisiae; S. cerevisiae SKY197-pL101 polyadenylation reporter, beta-gal luminescence; efflux-impaired pdr1/pdr3 knockout yeast; score 100 = 6 SD above DMSO; activity score, % at 12 µM; hit rate 0.02% among 300,000;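 active means lowest replicate activity score at least 50, where 100 means six control SD above control mean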;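 further: yeast exposed to compound for 9 h at 30 °C; higher score means more reporter readthrough which indicates perturbed polyadenylation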
IDE act: human IDE activators in live cells, primary screen, fluorescence polarization, HEK cells, FAbeta-B substrate | Insulin-degrading enzyme (Homo sapiens), P14735 | FAbeta-B cleavage; 0% vehicle, 100% cell-free pure enzyme wells | activation, % at 5.96 µM | hit rate 0.073% among 340,000 | AID 493087, 2011;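 active means activation above the mean of all tested compounds plus 3 SD, set per screening campaign, cut at about 17% in these data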
* hit, by the source's call.

Results for O=C(NC1CCCC1)c1ccc2c(c1)N(Cc1ccccc1)CCS2 ?
CaV13 FRET inh: -16.6; M18AAP inhibitor: 9.7; IDE cell inh: 1.8; ALR inh: 17.1; PolyA inh: -2.4; IDE act: 7.6

Results for Nc1[nH]c(C(=O)c2ccccc2)c(-c2cccc(C(F)(F)F)c2)c1C(=O)c1c[nH]c2ccccc12 ?
CaV13 FRET inh: -15.8

Results for COc1ccc(S(=O)(=O)N2CCC(C(=O)Nc3ccccc3N3CCCC3)CC2)cc1OC ?
CaV13 FRET inh: -7.0; M18AAP inhibitor: 14.0; IDE cell inh: -2.1; ALR inh: 96.9*; PolyA inh: -12.9; IDE act: 1.4

Results for C=CCNc1nc(NCc2cccc(OC)c2)c2sc(-c3ccccc3)cc2n1 ?
CaV13 FRET inh: -4.9

How did O=C(O)COc1ccc(-c2nc(-c3ccccc3)c(-c3ccccc3)[nH]2)cc1 do in these assays?
CaV13 FRET inh: -2.5; M18AAP inhibitor: 12.5; IDE cell inh: -6.8; ALR inh: 99.0*; PolyA inh: -4.4; IDE act: 1.7

How did COc1ccc(NC(=O)CCc2nc(-c3ccccc3F)no2)cc1 do in these assays?
CaV13 FRET inh: -1.6; M18AAP inhibitor: -1.4; IDE cell inh: 4.9; ALR inh: -9.7; PolyA inh: 9.6; IDE act: -0.2

How did O=C(O)C1C(c2ccccc2)=C1c1ccc(Br)cc1 (stereo not drawn) do in these assays?
CaV13 FRET inh: -4.5

What do the screens show for `O=C(CSc1nc2cc([N+](=O)[O-])ccc2n1-c1ccccc1)NCc1ccc2c(c1)OCO2`?
CaV13 FRET inh: -3.3; M18AAP inhibitor: 37.7*; IDE cell inh: -3.2; ALR inh: inconclusive; PolyA inh: 12.5; IDE act: 1.0

How did O=C(CCCc1ccccn1)c1ccc(-c2ccccc2)cc1 do in these assays?
CaV13 FRET inh: -4.7; IDE act: -6.8

Results for COc1ccc(C2=NC(c3ccccc3)CO2)cc1 (stereo not drawn) ?
M18AAP inhibitor: 3.5; IDE cell inh: 1.2; ALR inh: 1.1; PolyA inh: -13.0

What do the screens show for `COc1cc(/C=N/NC(=O)Cn2cnc3ccccc3c2=O)ccc1O`?
CaV13 FRET inh: 9.3; M18AAP inhibitor: 3.2; IDE cell inh: 5.8; ALR inh: 83.9*; PolyA inh: 6.3; IDE act: 7.5

Results for O=C(CNc1cccc(S(=O)(=O)N2CCCC2)c1)Nc1ccc(C(F)(F)F)cc1 ?
CaV13 FRET inh: -4.8; IDE cell inh: 3.5; ALR inh: 0.5; PolyA inh: 24.0; IDE act: -0.8

Results for CC(C)OC(=O)c1sc2nc(-c3ccccc3)ccc2c1N ?
CaV13 FRET inh: 10.9; M18AAP inhibitor: 7.1; IDE cell inh: 2.2; ALR inh: -2.4; PolyA inh: -10.6; IDE act: 1.3

How did O=C(c1cccnc1)n1nc(NCc2ccccc2)nc1NCc1ccccc1 do in these assays?
CaV13 FRET inh: -6.8; M18AAP inhibitor: 28.2*; IDE cell inh: 1.5; ALR inh: -2.1; PolyA inh: -1.5; IDE act: 4.7

How did COc1ccccc1Nc1nc(NCCO)c2ccccc2n1 do in these assays?
M18AAP inhibitor: 7.4; PolyA inh: 8.0

How did O=c1ccc2cc3c([nH]c4ccc(Br)cc43)oc-2c1O do in these assays?
CaV13 FRET inh: -2.6; M18AAP inhibitor: 9.7; IDE cell inh: 9.6; ALR inh: 99.1*; PolyA inh: 11.8; IDE act: -21.6

Results for N#Cc1c(N2C(=O)Nc3ccccc3N2O)sc2c1CCCC2 ?
CaV13 FRET inh: -0.5; M18AAP inhibitor: -3.3; IDE cell inh: -1.9; ALR inh: 24.4; PolyA inh: 7.3; IDE act: 4.5

What do the screens show for `COc1ccc2c(c1)[C@@]1(OCCC=C[C@H]1C)C(=O)N2Cc1ccc(Br)cc1`?
CaV13 FRET inh: -2.3

How did COc1ccc(C2(C)NC(=O)N(CC(=O)Nc3c(C)n(C)n(-c4ccccc4)c3=O)C2=O)cc1 (stereo not drawn) do in these assays?
CaV13 FRET inh: -5.2; IDE cell inh: 5.7; ALR inh: -24.2; PolyA inh: -18.8; IDE act: -2.2

How did O=C(CSc1ccc(C(F)(F)F)cc1[N+](=O)[O-])Nc1ccc2ccccc2c1 do in these assays?
CaV13 FRET inh: -2.6; M18AAP inhibitor: -8.3; IDE cell inh: 3.5; ALR inh: 99.1*; PolyA inh: 12.2; IDE act: 6.3

What do the screens show for `O=C(N/N=C/c1coc2ccc(Cl)cc2c1=O)c1ccncc1`?
CaV13 FRET inh: -7.9; M18AAP inhibitor: 26.3; ALR inh: -3.8; PolyA inh: -6.3; IDE act: -0.3

Results for Cc1cc(OCc2nc3ccccc3s2)ccc1N ?
CaV13 FRET inh: -21.0; M18AAP inhibitor: 13.8; IDE cell inh: 2.4; ALR inh: 98.1*; PolyA inh: -4.2; IDE act: 7.8

Results for COc1ccc(C2=CSC3=NCCN23)cc1F ?
CaV13 FRET inh: -0.5; M18AAP inhibitor: 6.5; IDE cell inh: -1.0; ALR inh: 84.9*; PolyA inh: 2.4; IDE act: 7.2

What do the screens show for `CC(=O)NCCc1nc2cc(NC(=O)c3ccccc3C)ccc2n1C`?
CaV13 FRET inh: -5.3; M18AAP inhibitor: -4.9; IDE cell inh: -2.3; ALR inh: -33.1; PolyA inh: -14.0; IDE act: 1.8

Results for CCNc1nc(NCC)nc(N/N=C/c2ccc(N(C)C)cc2)n1 ?
CaV13 FRET inh: -6.9; M18AAP inhibitor: 7.1; IDE cell inh: -1.1; ALR inh: 98.9*; PolyA inh: 5.5; IDE act: -4.0

Results for COc1cc(/C=N/NC(=O)C(C)Nc2n[nH]c(=O)[nH]c2=O)ccc1O (stereo not drawn) ?
CaV13 FRET inh: -4.7; M18AAP inhibitor: 8.6; IDE cell inh: 2.8; ALR inh: 98.8*; PolyA inh: -7.4; IDE act: -0.5

Results for CCCCN1C(=O)C(CC(=O)NC2CCCCC2)CC(C(=O)N2CCCCCC2)=C1C (stereo not drawn) ?
CaV13 FRET inh: -13.0

What do the screens show for `CCOc1cc(/C=N/NC(=O)C(OC)c2ccccc2)ccc1O` (stereo not drawn)?
CaV13 FRET inh: -4.6; M18AAP inhibitor: 2.7; IDE cell inh: -21.7; ALR inh: 99.7*; PolyA inh: -16.6; IDE act: 6.4

Screening results deposited in PubChem BioAssay by several laboratories.
